High-throughput results deposited in PubChem BioAssay by The Scripps Research Institute Molecular Screening Center.
SRC2 inh: human SRC2 (NCOA2) inhibition; AID 651957; HEK293 GAL4-SRC2 luciferase reporter, luminescence; actives 0.17% (n = 370,000); inhibition, % at 9 µM;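 active = inhibition above the mean inhibition of all tested compounds plus 3 SD, set per campaign, cut at about 52% in these data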
COUP-TFII inh: inhibitors of human COUP-TFII (NR2F2) | P24468 | HEK293T NGFI-A luciferase reporter, luminescence | inhibition, % at 8.6 µM | actives 0.7% (n = 370,000) | AID 686940;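 active = inhibition above a per-plate cutoff, mean inhibition of test wells between control levels plus 3 SD, cut at about 38% in these data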;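 also: cells cotransfected with COUP-TFII expression vector driving the NGFI-A reporter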
NCOA1 inh: human NCOA1 inhibition; actives 0.12% (n = 360,000); inhibition, % at 3.6 µM; AID 588354; Q15788; HEK293 GAL4-SRC1 luciferase reporter, luminescence;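 active = inhibition above the campaign mean plus 3 SD, with each screening campaign given its own cutoff, cut at about 60% in these data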
GalR3 antag: blocks the human galanin receptor 3; O60755; HEK293 GalR3-CNG cAMP membrane potential fluorescence; galR3 body fused to GalR1 C-terminus; inhibition, % at 3 µM; actives 0.44% (n = 360,000); AID 651719;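 active = inhibition above the screen-wide average plus 3 SD, cut at about 13% in these data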;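 also: forskolin and galanin both at EC90 stimulate the cells; cAMP rise reported by CNG channel membrane potential dye signal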
NR5A2 inv ag: suppresses constitutive activity of human LRH-1 | actives 0.13% (n = 360,000) | AID 602396 | HEK293T StAR-luciferase reporter, LRH-1 transfected, 24 h | inhibition, % at 3.6 µM;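 active = inhibition above the mean inhibition of all tested compounds plus 3 SD, cut at about 73% in these data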
SRC3 inh: inhibitors of human steroid receptor coactivator 3 (SRC3); Q9Y6Q9; HEK293 GAL4-SRC3 luciferase reporter, luminescence; inhibition, % at 3.6 µM; actives 0.17% (n = 360,000);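 active = inhibition above a per-campaign cutoff, the mean of all compounds plus 3 SD, cut at about 60% in these data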;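 also: higher means less SRC3-driven luciferase light from the GAL4 reporter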
GalR3 conf: confirmation of human galanin receptor 3 antagonists; actives 59% (n = 1,600); shares compounds with GalR3 antag; inhibition, % at 3 µM; HEK293 GalR3 CNG cAMP biosensor, membrane potential fluorescence; galR3 fused to GalR1 carboxy tail; challenged with forskolin and galanin at EC90;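 active = inhibition above the primary screen's cutoff, the mean inhibition of all screened compounds plus 3 SD, cut at about 13% in these data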
CNG parental: parental cell agonism counter-screen for GalR3 antagonists | shares compounds with GalR3 antag | HEK293-CNG parental cells, cAMP membrane potential fluorescence; normalised: DMSO wells 0%, forskolin wells 100% | activation, % at 3 µM | actives 10% (n = 1,600) | AID 652268; in the data active = activation above about 1.3%
Hits are given with their value; – = inactive; · = no result given. This is a sample that favours compounds with a hit; in the whole collection about 1.1% have one here.

SMILES	SRC2 inh	COUP-TFII inh	NCOA1 inh	GalR3 antag	NR5A2 inv ag	SRC3 inh	GalR3 conf	CNG parental
Cc1cc(=O)[nH]c(SCC(=O)c2ccc3c(c2)NC(=O)CO3)n1	–	–	–	15	–	–	–	–
CCN(CC(O)c1cccc(O)c1)C(=O)C12CC3CC(CC(C3)C1)C2 (stereo not drawn)	–	–	–	17	–	–	57	2.0
Cc1ccc(S(=O)(=O)N(C)Cc2cc3cc(C)ccc3[nH]c2=O)cc1	–	–	–	–	–	–	·	·
Cc1ccc(C(=O)c2ccc(O)cc2)cc1C	–	–	–	–	–	–	·	·
CCCCCCCCNS(=O)(=O)CC1NCc2cc(F)ccc21 (stereo not drawn)	–	–	·	·	·	·	·	·
Cc1c(C(=O)OCC(C)C)[nH]c2c1C(=O)CC(c1ccco1)C2 (stereo not drawn)	–	–	–	17	–	–	–	2.5
COc1cccc(-c2c(C(=O)N/N=C/c3sccc3C)nnn2-c2nonc2N)c1	–	–	–	·	–	–	–	–
CC(C)CC(c1nnnn1C(C)C)N1CCN(c2ccccc2)CC1 (stereo not drawn)	–	–	–	·	–	–	–	6.9
Nc1cnn(C2OC(CO)C(O)C2O)c(=O)n1 (stereo not drawn)	–	–	–	21	–	–	–	–
CCCC/C=C1/[C@H](CC)N(C)C2=N[C@@H](c3ccccc3)CC(=O)N21	·	–	·	·	·	·	·	·
O=C(Nc1ccncc1)c1ccc2c(c1)C(=O)N(C1CCCCC1)C2=O	–	–	–	45.9	–	–	57.4	–
CCCN(CC(=O)Nc1ccc(Cl)cc1Cl)Cc1cc(=O)n2ccsc2n1	–	–	–	17	–	–	24	–
CCOc1ccc(-c2[nH]nc3c2C(c2cccnc2)C(C#N)=C(N)O3)cc1 (stereo not drawn)	–	–	–	16	–	–	–	–
C[C@@H]1CC=C[C@H]2[C@H]1C(=O)N(Cc1ccccc1)[C@H]2c1ccc2ccccc2c1	–	–	–	·	–	–	–	–
CCCOC(=O)c1ccc(Oc2cn[nH]c2-c2ccc(O)cc2O)cc1	–	–	–	–	–	–	·	·
O=C(CSc1nnc(-c2ccccn2)n1-c1ccc(Cl)cc1)Nc1cccc2ccccc12	–	–	·	·	·	·	·	·
O=C(COC(=O)/C=C/c1cccc(Cl)c1)Nc1ccc2[nH]c(=O)[nH]c2c1	–	–	–	35.5	–	–	44.2	6.9
O=C1NC(=O)C(c2ccccc2[N+](=O)[O-])=C1Nc1ccc(O)c(Cl)c1	–	–	–	13	–	–	–	–
COc1ccccc1NC(=O)CSC1=NC(=O)C(Cc2ccccc2)C(=O)N1 (stereo not drawn)	–	–	–	13	–	–	–	–
CCOC(=O)N1CCN(C(=O)C[C@H]2C(=O)N(CCCOC)C3=CCCC[C@@]32C(=O)OCC)CC1	–	–	·	·	·	·	·	·
Nc1cc(N)nc(SCC(=O)c2ccc3c(c2)NC(=O)CO3)n1	–	–	–	–	–	–	·	·
CC(C)NC(=O)NC(=O)COC(=O)Cc1c(F)cccc1Cl	–	–	–	25	–	–	14	–
CCOc1cc(C2C(C(=O)N3CCCCC3)=C(C)NC3=C2C(=O)CC(C)(C)C3)ccc1O (stereo not drawn)	–	–	–	–	–	–	·	·
C[C@@H]1C[C@H](O)CCCCCC(=O)Cc2cc(O)cc(O)c2C(=O)O1	–	–	·	·	·	·	·	·
C/C(=C/C(=O)Nc1cccc(F)c1)N1CCCC1	–	–	–	17.5	–	–	–	–
SMILES	SRC2 inh	COUP-TFII inh	NCOA1 inh	GalR3 antag	NR5A2 inv ag	SRC3 inh	GalR3 conf	CNG parental
COc1ccc(CC2(CO)CCN(Cc3cccc(OC)c3OC)CC2)cc1	–	–	–	26.1	–	–	–	2.1
O=C(NC1CCCc2c1cnn2-c1ccc(F)cc1F)c1ccccn1 (stereo not drawn)	–	–	–	–	–	–	·	·
Cc1nn(C)cc1CNC(=O)c1cc2n(n1)C(C(F)(F)F)CC(c1cccs1)N2 (stereo not drawn)	–	–	–	–	–	–	·	·
O=C(COC(=O)/C=C/c1cccc(F)c1)Nc1ccc2[nH]c(=O)[nH]c2c1	–	–	–	–	–	–	·	·
Cc1ccc(/C=C/C(=O)O)cc1S(=O)(=O)N1CCc2ccccc21	–	–	–	–	–	–	·	·
N#CC1=C(N)Oc2n[nH]c(-c3ccccc3)c2C1c1cccc(OC(=O)N2CCOCC2)c1 (stereo not drawn)	–	–	–	28	–	–	–	–
COc1ccc(C(=O)c2coc(-c3ccccc3C(=O)O)c2C(=O)O)cc1	–	–	–	14	–	–	–	–
COc1ccc(OCc2cc(=O)c3ccc4c(c3o2)C=CC(C)(C)O4)cc1OC	–	–	–	–	–	–	·	·
c1ccc2cc(Cn3ccc4ccc(-c5ccc6cc[nH]c6c5)cc43)ccc2c1	–	–	·	·	·	·	·	·
CN(C)c1ccc(C#Cc2ccc3cc(CCO)oc(=O)c3c2)cc1	·	·	–	·	–	–	·	·
Brc1ccc(Cn2nnc(-c3ccc(N4CCOCC4)cc3)n2)cc1	–	–	·	·	·	·	·	·
COc1ccccc1CNC(=O)N1CCN(Cc2nc3ccccc3c(=O)[nH]2)CC1	–	–	·	·	·	·	·	·
COc1ccc(CCN(C)c2ccc(S(=O)(=O)N3CCCC3)cc2[N+](=O)[O-])cc1OC	–	–	–	–	–	–	·	·
C=c1[nH]cc(C(C)c2c(C)n(C)c3ccccc23)/c1=C/C (stereo not drawn)	–	–	·	·	·	·	·	·
O=C(Nc1ccc(OCc2ccccc2)cc1)Nc1ccccc1C(=O)NCCCN1CCOCC1	–	–	–	17	–	–	–	–
COc1cc(NC(=O)c2[nH]c(C)c(C(C)=O)c2C)c(OC)cc1Cl	·	–	·	·	·	·	·	·
COc1ccc(/C=C/C(=O)Nc2ccccc2)cc1S(=O)(=O)N1CCOCC1	–	–	–	–	–	–	·	·
CCn1nc(CC(=O)Nc2ccc(-n3cnnn3)c(OC)c2)c2ccccc2c1=O	–	–	–	17.3	–	–	17.4	–
CCOC(=O)[C@]12CCCCC/C=C\1N(CCc1ccc(Cl)cc1)C(=O)[C@H]2CC(=O)NCC12CC3CC(CC(C3)C1)C2	–	–	·	·	·	·	·	·
Cc1ccc(S(=O)(=O)Oc2ccccc2/C=N/Nc2ccc(C(=O)O)cc2)cc1	–	–	–	18.1	–	–	–	–
CCOC(=O)/C(C#N)=C/c1cn(CCC(=O)O)nc1-c1ccc(OC)cc1	–	–	–	14	–	–	–	–
O=C(CSc1nc2ccccc2o1)Nc1ccc(N2CCOCC2)c(Cl)c1	–	–	–	92.0	–	–	108.9	–
